We go through 23 compounds from PubChem BioAssay AID1645838 (ICCB-Longwood Screening Facility, Harvard Medical School, 2021).

Each structure is given as a SMILES string. The whole screen tested about 2,000 compounds, of which about 100 (5%) were called active. No stated cut-off is given here; in the data, active means z-score above about 2; inactive means the rest. Only a selection was taken, and actives are over-represented in it overall. Residues, ends and D or L forms follow the SMILES beside them. *: point of attachment. Cbz = O=C(OCc1ccccc1)*

This test can be described thus: modulators of mitochondrial supercomplex assembly, cell-based, luminescence, Hoechst nuclei count (AID 1645838).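 On all read-outs here: control cybrid cells.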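 On z-score: higher means more mitochondrial supercomplex formation.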 The following applies: Cells, luminescence/Hoechst cell count ratio, supercomplex reporter; for z-score: stronger effect = higher value; for cell count: measured here: cell number, Hoechst nuclei count.
Setting [1] is: library stock concentration (final well concentration not given) 80 uM.
Where [2] appears, read: library stock concentration (final well concentration not given) 400 uM.
Where [3] appears, read: library stock concentration (final well concentration not given) 2 mM.
[4] abbreviates: library stock concentration (final well concentration not given) 10 mM.
Setting [5] is: library stock concentration (final well concentration not given) 46 uM.
Setting [6] is: library stock concentration (final well concentration not given) 278 uM.
[7] abbreviates: library stock concentration (final well concentration not given) 1.67 mM.

As to `Cn1ncnc1C1c2n[nH]c(=O)c3cc(F)cc(c23)NC1c1ccc(F)cc1` (stereo not drawn), the outcome (library stock 10 mM) was “inactive; censored for cell count”. In addition, the z-score was 1.87 (inactive) under setting [1], 3.69 (active) under setting [2] and 6.89 (active) under setting [3]. Moreover, the cell count reads like this: under setting [1], 3700; under setting [2], 2650; under setting [3], 1700.
On to `CC#C[C@]1(O)CC[C@@H]2[C@@H]3CCC4=CC(=O)CCC4=C3C(c3ccc(N(C)C)cc3)C[C@@]21C` (stereo partly drawn), for which the z-score under setting [1] was -0.535 (inactive), the z-score under setting [2] was -0.414 (inactive), the z-score under setting [3] is -0.596 (inactive) and the z-score under setting [4] is -0.985 (inactive). The cell count under setting [1] stood at 5620, the cell count under setting [2] was determined as 5640, the cell count under setting [3] came out at 5480 and the cell count under setting [4] is 4850.
With `Cc1cc(C)cc(NC(=O)Nc2ccc(S(N)(=O)=O)cc2)c1`, the z-score runs as follows: under setting [1], -0.282 (inactive); under setting [2], -0.269 (inactive); under setting [3], -0.436 (inactive); under setting [4], -0.561 (inactive). The cell count was 5270 under setting [1], 5260 under setting [2], 5280 under setting [3] and 5230 under setting [4].
`CCCCC[C@@H](O)CC[C@H]1[C@H](O)CC(=O)[C@@H]1CCCCCCC(=O)O`: the z-score is 0.414 (inactive) and the cell count came to 5360.
Consider `CCCCCC(=O)CC[C@H]1[C@H](O)CC(=O)[C@@H]1C/C=C\CCCC(=O)O`, for which the z-score was 0.0242 (inactive) and the cell count was found to be 5260.
In the same order, the values of `CCCCCC(=O)CC[C@H]1[C@H](O)CC(=O)[C@@H]1CCCCCCC(=O)O` are 3.62 (active) and 3870.
In the same order, the values of `CCCCC[C@H](O)/C=C/[C@@H]1[C@@H](C/C=C\CCCC(=O)NCCO)[C@@H](O)C[C@H]1O` are -0.4 (inactive) and 5500.
For the compound `COc1ccc(C2(O)CCC(N3CCC(NC(=O)CNC(=O)c4cccc(C(F)(F)F)c4)C3)CC2)cn1` (stereo not drawn), the z-score by setting is: under setting [1], 0.226 (inactive); under setting [2], 0.00991 (inactive); under setting [3], -0.208 (inactive); under setting [4], -0.124 (inactive). Further, the cell count under setting [1] turned out to be 5820, the cell count under setting [2] amounted to 5470, the cell count under setting [3] amounted to 6300 and the cell count under setting [4] was 5360.
Regarding `CC(C)CC(C=O)NC(=O)C(CC(C)C)NC(=O)C(CC(C)C)NC(=O)OCc1ccccc1` (stereo not drawn) (Cbz-Leu-Leu-Leu-aldehyde; configuration not given here), the outcome is “inactive; censored for cell count” (library stock 1.67 mM) and “inactive; censored for cell count” (library stock 10 mM). Also, the z-score reads like this: under setting [5], -0.417 (inactive); under setting [6], -0.122 (inactive). In addition, the cell count runs as follows: under setting [5], 6590; under setting [6], 5640.
On to `Cc1cc(N2CCOCC2)cc2[nH]c(-c3c(NCC(O)c4cccc(Cl)c4)cc[nH]c3=O)nc12` (stereo not drawn), for which the z-score reads like this: under setting [1], 0.23 (inactive); under setting [2], 0.0421 (inactive); under setting [3], 0.963 (inactive); under setting [4], 5.5 (active). Further, the cell count amounted to 5280 under setting [1], 5710 under setting [2], 4590 under setting [3] and 1770 under setting [4].
On to `CCCCC[C@H](O)/C=C/[C@H]1[C@H](O)CC(=O)[C@@H]1C/C=C/CCCC(=O)O`, for which the z-score is 0.327 (inactive) and the cell count came to 4880.
`CC(C)=CCC/C(C)=C/CC/C(C)=C/CC[C@]1(C)CCc2c(C)c(O)c(C)c(C)c2O1`: the z-score was -0.823 (inactive) and the cell count was 5060.
Take `NS(=O)(=O)OCC1CC(n2ccc3c(NC4CCc5ccccc54)ncnc32)CC1O` (stereo not drawn): the outcome by setting is: (library stock 1.67 mM) “inactive; censored for cell count”; (library stock 10 mM) “inactive; censored for cell count”. Besides, the z-score under setting [5] is 1.02 (inactive) and the z-score under setting [6] is 4.89 (active). In addition, the cell count reads like this: under setting [5], 5390; under setting [6], 2380.
As for `CCCCC[C@H](O)/C=C/[C@H]1CC[C@@H](O)[C@@H]1C/C=C\CCCC(=O)O`, the z-score is -0.672 (inactive) and the cell count amounted to 5720.
In the same order, the values of `NCc1cccc2ccncc12` are -0.00644 (inactive) and 5160.
On to `CCCCC/C=C/C=C1/C=CC(=O)[C@@H]1CCCCCCC(=O)O`, for which the z-score was -0.804 (inactive) and the cell count was determined as 5740.
Consider `CN1c2ccc([N+](=O)[O-])cc2N=C(c2ccc(C(=O)O)cc2)c2cc3c(cc21)C(C)(C)CCC3(C)C`, for which the z-score is, setting by setting: under setting [5], -0.143 (inactive); under setting [6], -0.194 (inactive); under setting [7], -0.234 (inactive); under setting [4], -0.264 (inactive). For the same compound, the cell count under setting [5] was found to be 5860, the cell count under setting [6] was 5990, the cell count under setting [7] came to 5440 and the cell count under setting [4] came out at 4270.
Take `O=C(O)c1ccc2nc(-c3cc(Cl)cc(Cl)c3)oc2c1`: the z-score is, setting by setting: under setting [5], 0.415 (inactive); under setting [6], 0.328 (inactive); under setting [7], 0.106 (inactive); under setting [4], 0.34 (inactive). Further, the cell count is, setting by setting: under setting [5], 6810; under setting [6], 6930; under setting [7], 7500; under setting [4], 7380.
For `O=C(O)c1cc2ccccc2c(Cc2c(O)c(C(=O)O)cc3ccccc23)c1O`, the z-score is -0.00825 (inactive) under setting [1], 0.355 (inactive) under setting [2], 0.379 (inactive) under setting [3] and 0.06 (inactive) under setting [4]. Besides, the cell count under setting [1] was 4700, the cell count under setting [2] was 4390, the cell count under setting [3] is 4510 and the cell count under setting [4] came to 4530.
On to `O=C(O)c1cc(O)c2ccccc2c1O`, for which the z-score is 0.31 (inactive) under setting [5], 1.17 (inactive) under setting [6], 0.601 (inactive) under setting [7] and 2.64 (active) under setting [4]. Moreover, the cell count under setting [5] came to 6560, the cell count under setting [6] was 6080, the cell count under setting [7] stood at 6240 and the cell count under setting [4] was found to be 3940.
On to `Nc1ccc(O)c(C(=O)O)c1`, for which the z-score was -0.67 (inactive) and the cell count worked out at 5710.
Take `C=C1C[C@H](O)[C@H](C/C=C\CCCC(=O)O)[C@H]1/C=C/[C@@H](O)CCCCC`: the z-score was -0.218 (inactive) and the cell count was determined as 5720.
In the case of `CC(C)c1ccccc1S(=O)(=O)c1cc(N)c2ncccc2c1[N+](=O)[O-]`, the z-score under setting [5] was -0.201 (inactive), the z-score under setting [6] was 0.537 (inactive), the z-score under setting [7] was 0.241 (inactive) and the z-score under setting [4] is 2.73 (active). The cell count is 6190 under setting [5], 6010 under setting [6], 6020 under setting [7] and 4420 under setting [4].
